The entries come from a sample that favours hits as a whole.
ST2 inh: blocks human ST2 binding to IL-33 | Q01638 | AlphaLISA ST2-Fc/biotin-IL-33 interaction, 1 h | inhibition, % for hits at 17 µM | hit rate 2.3% among 78,000; in the data active means inhibition above about 30%
Target sequence (Q01638 whole entry, looked up): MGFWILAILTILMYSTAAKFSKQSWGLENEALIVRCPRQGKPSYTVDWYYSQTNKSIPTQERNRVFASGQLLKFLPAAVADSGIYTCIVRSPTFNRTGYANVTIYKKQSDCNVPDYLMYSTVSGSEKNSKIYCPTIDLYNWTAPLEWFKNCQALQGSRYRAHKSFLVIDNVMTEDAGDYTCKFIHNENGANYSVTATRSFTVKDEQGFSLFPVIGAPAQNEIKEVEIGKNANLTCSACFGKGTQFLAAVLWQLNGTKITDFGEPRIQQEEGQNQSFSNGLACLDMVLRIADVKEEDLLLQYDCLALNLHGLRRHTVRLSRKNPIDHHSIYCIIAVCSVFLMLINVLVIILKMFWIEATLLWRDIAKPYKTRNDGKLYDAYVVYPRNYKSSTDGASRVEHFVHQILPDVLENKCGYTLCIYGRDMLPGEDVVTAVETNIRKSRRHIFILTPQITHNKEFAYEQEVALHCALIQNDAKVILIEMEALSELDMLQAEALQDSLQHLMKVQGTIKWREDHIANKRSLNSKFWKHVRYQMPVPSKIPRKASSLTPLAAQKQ
The depositor's hits bear a star; i = inactive; ! = not active in a repeat.

SMILES	ST2 inh
N#Cc1nc(COc2ccc(Cl)cc2)oc1N1CCCCC1	73.0%*
COC(=O)c1sc2ccccc2c1NC(=O)c1ccccc1F	i
CCOc1ccc(S(=O)(=O)N(CC(=O)Nc2cccc(OC)c2)c2ccccc2)cc1	i
Cc1c(C(=O)Nc2ccccc2[N+](=O)[O-])csc1-c1ccccc1	35.0%*
COC(=O)c1ccc(Nc2nnc(C)c(=O)[nH]2)cc1	i
Cc1noc(-c2ccccc2OC23CCCN(CC2)C3)n1 (stereo not given)	i
COc1cccc(N2C(=O)CC(Nc3ccc(N4CCOCC4)cc3)C2=O)c1 (stereo not given)	47.0%*
Cc1cccc(-c2nsc(SCC(=O)Nc3nc(C)cs3)n2)c1	i
Cc1ccc(-c2csc(/C(C#N)=C/c3ccco3)n2)cc1	63.0%*
COc1ccc(-c2csc(/C(C#N)=C/c3ccccc3Cl)n2)cc1	42.0%*
CC1=C(C(N)=O)C(c2cccc(F)c2)n2nc(SCc3ccccc3)nc2N1 (stereo not given)	32.0%*!
Cc1ccc(S(=O)(=O)N(c2ccccc2N2CCOCC2)C(F)F)cc1	i
Cc1ccc(C(=O)Nc2cccc([N+](=O)[O-])c2)cc1Cl	i
O=C(Nc1ccc(Cl)c(Cl)c1)c1cnc2n(c1=O)CCS2	32.0%*
CC(C)NC(=O)CN1C(=O)CSc2ccc(S(=O)(=O)N(C)C3CCCCC3)cc21	i
COc1ccc(OC)c(-n2c(=O)[nH]c3cc(C(=O)O)ccc3c2=O)c1	i
COC(=O)[C@@H]1C[C@@H](NC(=O)COc2ccc3c(c2)OCO3)CN1C	i
CCOc1ccc(C(=O)Nc2c(C)cc(Br)cc2C)cc1[N+](=O)[O-]	i
Cc1cccc(C2=N/C(=C\c3ccc(Br)cc3)C(=O)O2)c1	i
COC(=O)Oc1cc2oc(=O)sc2cc1Cl	i
Cc1nn(C(=O)c2cccs2)c(C)c1Sc1ccc(Cl)cc1	i
COc1ccc2nc(NC3=NC(c4ccccc4)CC(=O)N3)nc(C)c2c1 (stereo not given)	i
CCN(CC)CCN(C)Cc1cc(I)c(O)c(OC)c1	94.0%*
COc1cc([N+](=O)[O-])cc(CN2CCN(c3cc(C)ccc3C)CC2)c1O	41.0%*
COc1cc(C(=O)Nc2cc(Cl)ccc2Cl)cc(OC)c1OC	i
SMILES	ST2 inh
Cc1cc(C)nc(NS(=O)(=O)c2ccc(NC(=O)Cn3cnc4ccccc4c3=O)cc2)n1	i
COc1ccccc1/C=C1\N=C(c2cc([N+](=O)[O-])cc([N+](=O)[O-])c2)OC1=O	i
CCOc1ccc2c(c1)C(=O)c1cc(OCC)ccc1-2	46.0%*
O=C(O)CCCc1nc2cccnc2n1-c1ccccc1	i
Cc1ccc(C)c(S(=O)(=O)N2CCN(c3nc(C)cc(N4CCCC4)n3)CC2)c1	i
O=C1C(Nc2cccc(C(F)(F)F)c2)=C(N2CCOCC2)C(=O)c2ccccc21	67.0%*
O=C(NCCc1ccc(Cl)cc1)C1C2C=CC3(CN(Cc4cccs4)C(=O)C13)O2 (stereo not given)	i
O=[N+]([O-])C1=C(Nc2ccccc2)CS(=O)(=O)C1	i
CCOc1ccc(N2C(=O)CC(NCCc3cccc(F)c3)C2=O)cc1 (stereo not given)	i
Fc1cccc(-c2nnc3n2N=C(c2ccc(Cl)s2)CS3)c1	30.0%*
COc1ccc2nc(N3CCC(C(=O)NC(C)C)CC3)sc2c1	i
CC(C)c1ccc(C(=O)N2CCCC(N3CCC(CO)CC3)C2)c(=O)[nH]1 (stereo not given)	i
Cc1c(C(=O)NC2CCCCC2)oc2ccc(S(=O)(=O)N3CCOCC3)cc12	i
O=c1[nH]c2cc(Cl)ccc2cc1CN1CCN(Cc2cccnc2)CC1	i
O=S(=O)(NCc1ccccc1Cl)c1cccc2nsnc12	i
COc1ccc(Oc2nc3c(c(=O)n(Cc4ccccc4)c(=O)n3C)n2C)cc1	35.0%*
C=C1c2cc(OCC)ccc2NC(=O)N1c1ccccc1	i
O=C1Nc2ccc(Br)cc2C(=O)N2CCN(C(=O)c3cccc(F)c3)C[C@H]12	37.0%*
O=C(CSc1nnc2sc3ccccc3n12)NCCc1ccccc1	i
CCOC(=O)c1c(C)n(-c2ccccc2)c2ccc(OC(=O)c3ccco3)cc12	i
CC(C)NC(=O)c1ccccc1NC(=O)CCSc1ccccc1	i
COc1cncc(-c2ccc(F)cc2Cl)c1	i
O[C@@H]1C[C@@H](c2nc(-c3ccc(OC(F)(F)F)cc3)no2)N(Cc2ccccc2)C1	i
CN(Cc1ccccc1)c1ncccc1CNc1ncccc1Cl	i
Cc1ccc(C)c(S(=O)(=O)Nc2ccc3oc(C)c(C(=O)OC(C)C)c3c2)c1	i
SMILES	ST2 inh
CCN(CC)C(=O)[C@@H]1C[C@H](N)CN1C(=O)Cn1c(=O)cc(C)c2ccccc21	i
Cc1ccc(Nc2nc(-c3ccc(O)c(O)c3)cs2)nc1	42.0%*
CC(C)(C)c1[nH]nc2c1C(c1cccs1)C(C#N)=C(N)O2 (stereo not given)	i
CCOC(=O)c1c(C)oc2ccc(OCC(=O)OC)cc12	i
CCOC(=O)c1c[nH]c2c(ccc3ccccc32)c1=O	i
COCCN(Cc1cccs1)C(=O)c1ccc(OC)c(F)c1F	i
CC(C)OC(=O)C(C)Oc1ccc2c(=O)c(Oc3ccc(C(C)(C)C)cc3)coc2c1 (stereo not given)	i
CC1(C)CC(=O)C2=C(C1)Nc1ccccc1N(C(=O)c1ccccc1)C2c1ccc2c(c1)OCO2 (stereo not given)	i
COc1cc(OC)c(OC)cc1CN1CCN(Cc2cc(OC)c(OC)c(OC)c2)CC1	i
Cc1cccc(OCC(=O)Nc2ccc(N3CCCC3)cc2)c1C	66.0%*
Cc1nn(S(=O)(=O)c2ccccc2)c(C)c1Sc1ccc([N+](=O)[O-])cc1	i
CC1C(O)CC(c2ccc(Cl)cc2)NC1c1ccc(Cl)cc1 (stereo not given)	i
CCCCNC(=O)c1ccc(Cl)cc1	i
CCc1ccc(NS(=O)(=O)c2ccc(OC)c(OC)c2)cc1	i
Cc1cc(C)c(C(=O)c2ccc(C(=O)N3CCOCC3)cc2)c(C)c1	i
COc1cccc(-c2cc(N3CCN(S(=O)(=O)c4ccc(F)c(Cl)c4)CC3)ncn2)c1	i
COc1ccc(NC(=O)c2ccccc2Br)cc1	i
CN(C)Cc1nc(C(=O)N2CCNCC2C(=O)N2CCCC2)cs1 (stereo not given)	i
CCCOC(=O)CSC1=C(C#N)C(c2cccc(Cl)c2Cl)CC(=O)N1 (stereo not given)	i
Cc1ccc(-n2nc3c(c2NC(=O)c2ccc(F)cc2)CS(=O)C3)cc1 (stereo not given)	i
Cc1cccc(N=Cc2cc3c(cc2[N+](=O)[O-])OCO3)c1	33.0%*
COc1ccc(-n2c(C)c3c(C)nnc(C)c3c2C)cc1OC	31.0%*
O=C(Nc1ccccc1C(=O)O)c1ccc2c(c1)C(=O)N(c1ccccn1)C2=O	i
O=S(=O)(c1cccc(Cl)c1Cl)N1CCOCC1	i
Cc1cc(Br)ccc1NC(=O)CN1C(=O)c2ccccc2S1(=O)=O	i
O=C(O)CCCc1c[nH]c2ccccc12	i
CCOC(=O)c1sc(-c2ccccc2)c(C#N)c1C	i
COc1cc(C(=O)Nc2c(C)cc(Br)cc2C)ccc1Cl	i
CCOC(=O)C1C(=O)C=C(c2ccc(F)cc2)CC1c1cccc(F)c1 (stereo not given)	i
